The source of these data is PubChem BioAssay.

For part of these data: Results with a measured potency or affinity are listed apart. Active and inactive are the calls of the source.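 Rule for the calls, unless noted: active = primary screen active and over 50% activation in each of two duplicate runs; inactive = the rest.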

For experiment [1], the system named is TRPC4 beta (transient receptor potential cation channel C4), mouse. Nature of the experiment: TRPC4 cation channel opening, retest – cell-based, Fluo4 calcium, HEK293 TRPC4beta/mu-opioid, duplicates, 10 µM, confirmation (AID 2426;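 active = fluorescence ratio normalized to control raised more than 50% in primary screen plus both repeat runs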). The settings on record: Fluo4 calcium fluorescence, at 10 µM; hits give high values.
The test system of experiment [2] is transient receptor potential cation channel C4 beta (TRPC4), mouse. Nature of the experiment: TRPC4 cation channel opening, second retest – cell-based, second round, Fluo4, HEK293 TRPC4beta/mu-opioid, 1 µM, confirmation (AID 2461). The conditions noted are these: Fluo4 calcium fluorescence, at 1 µM; hits give high values.
Experiment [3] deals with TRPC4 (transient receptor potential cation channel C4 beta), mouse. The experiment is described as follows: potentiation of DAMGO EC20 TRPC4 response – cell-based, second round, Fluo-4, HEK293 TRPC4beta/mu-opioid, 1 µM, confirmation (AID 2554;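 active = primary screen hit whose fluorescence ratio, in both repeats, exceeds the weak agonist control mean by 3 SD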). The conditions noted are these: DAMGO EC20, Fluo-4 calcium flux, at 1 µM; hits give high values. In general terms: A change in cytosolic calcium serves as a functional read-out for many receptors and channels.

The subject of experiment [4] is TRPC4 beta (transient receptor potential cation channel C4), mouse. Nature of the experiment: potentiation of DAMGO EC20 TRPC4 response – cell-based, Fluo-4, HEK293 TRPC4beta/mu-opioid, confirmation (AID 2555;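 active = primary screen hit whose calcium fluorescence ratio, in both repeats, exceeds the weak agonist control mean by 3 SD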). The conditions noted are these: DAMGO EC20, Fluo-4 calcium flux, at 10 µM; hits give high values.
The target of experiment [5] is Short transient receptor potential channel 4 (Mus musculus) (UniProt Q9QUQ5). Nature of the experiment: blockers of DAMGO-evoked TRPC4 calcium flux – cell-based, Fluo4, HEK293 TRPC4beta/mu-opioid, confirmation (AID 2636;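 active = calcium signal cut by more than 3 SD below the full-agonist control yet still positive, in both repeats and the earlier primary screen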). The conditions noted are these: at 10 µM; hits give high values.
Experiment [6] shares this target. The experiment is described as follows: blockers of DAMGO-evoked TRPC4 calcium flux – cell-based, second round, Fluo4, HEK293 TRPC4beta/mu-opioid, 1 µM, confirmation (AID 2637;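 active = calcium signal ratio cut to more than 3 SD under the fully stimulated control mean yet still positive, in both repeats and the primary screen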). The settings on record: at 1 µM; hits give high values.
Experiment [7] has the same target. The experiment is described as follows: calcium entry via TRPC4 opening agents – cell-based, HEK293 TRPC4/mu-opioid, Fluo-4 calcium, dose response (AID 434937;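 active = primary screen activator hit with a dose response curve and TRPC4 channel activation at any tested dose; inactive = no activation, no dose response, or not a primary hit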).
For experiment [8] the target is unchanged. The experiment is described as follows: potentiation of DAMGO-evoked TRPC4 calcium signal – cell-based, HEK293 TRPC4/mu-opioid, Fluo-4 calcium, EC20 DAMGO, dose response (AID 434941;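 active = earlier screen potentiator hit that boosts the TRPC4 ion channel at some dose, with a dose response; inactive = no potentiation, no dose response, or not a prior hit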;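 note: calcium entry triggered by an EC20 dose of DAMGO at the co-expressed mu-opioid receptor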).
The target is the same in experiment [9]. The experiment is described as follows: block of DAMGO-driven TRPC4 calcium entry – cell-based, HEK293 TRPC4/mu-opioid, Fluo-4 calcium, dose response (AID 434942;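 active = primary screen inhibitor hit that blocks the TRPC4 channel at some tested dose, yielding a dose curve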).
Experiment [10] concerns the target Short transient receptor potential channel 6 (Mus musculus) (UniProt Q61143). Nature of the experiment: TRPC6 blockade by TRPC4 inhibitor hits – cell-based, HEK293, membrane potential dye, duplicate, selectivity assay for TRPC4 inhibitor project, confirmation (AID 434948;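 active = active in primary screen and both duplicates, each dropping signal beyond three positive-control SD with fluorescence still positive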). The conditions noted are these: HEK293 TRPC6, membrane potential dye fluorescence, at 10 µM, stimulated with maximal-effect acetylcholine; hits give high values.

The target is the same in experiment [11]. Nature of the experiment: TRPC6 opening by TRPC4 activator hits – cell-based, HEK293, membrane potential dye, duplicate, selectivity assay for TRPC4 activator project, confirmation (AID 434950;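 active = membrane potential signal rise above negative control mean plus 3 SD in both duplicates, also active in the earlier TRPC4 screen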). The conditions noted are these: HEK293 TRPC6, membrane potential fluorescence, at 10 µM; activation: hits give high values; outcome: activation.
Experiment [12] has the same target. The experiment is described as follows: positive modulators of mouse TRPC6 channel – HEK293 cells, membrane potential dye, duplicate, selectivity assay for TRPC4 potentiator project, confirmation (AID 434952;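 active = compound raising the membrane signal above positive-control mean plus 3 SD in both repeats, and a primary screen hit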). The conditions noted are these: HEK293 TRPC6, membrane potential dye fluorescence, at 10 µM, maximal acetylcholine added after compound; hits give high values.

In experiment [13] the target is Short transient receptor potential channel 4 (Mus musculus) (UniProt Q9QUQ5). The experiment is described as follows: calcium flux activators in TRPC4/5HT1a cells, counter-screen for TRPC4 activator project, cell-based, second counter screen, HEK293 TRPC4/5HT1a, Fluo-4 (AID 434977;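 active = calcium signal rise above buffer-control mean plus 5 SD in both duplicates, and also a hit in the primary screen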). The conditions noted are these: Fluo-4 calcium flux, at 10 µM; hits give high values.

Experiment [14] is described as follows: serotonin-gated TRPC4 signal block – cell-based, second counter screen, HEK293 TRPC4/5HT1a, Fluo-4, counter-screen for TRPC4 inhibitor project, confirmation (AID 434978;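 active = primary screen active whose calcium signal fell more than 3 SD beyond the full-serotonin control mean in both duplicate plates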;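 note: serotonin given first at submaximal then at maximal dose after compound preincubation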). The settings on record: Fluo-4 calcium flux, at 10 µM, serotonin added to trigger calcium flux; hits give high values. For orientation: The purpose of a counterscreen is to sort out artefacts and off-target activity.

For experiment [15], the system named is TRPC4 (mouse), co-expressed with 5HT1a in HEK293. Nature of the experiment: enhancement of serotonin-evoked TRPC4 response – cell-based, second counter screen, HEK293 TRPC4/5HT1a, Fluo-4, counter-screen for TRPC4 potentiator project, confirmation (AID 434979;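 active = signal rise over 3 SD above mean of control wells given weak agonist, in both repeats and first screen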). The settings on record: Fluo-4 calcium flux, at 10 µM, serotonin added at its EC20 dose; hits give high values.

Experiment [16] can be described thus: nonspecific calcium rise without TRPC4 – cell-based, HEK293 mu-opioid receptor line, counter-screen for TRPC4 activator project, confirmation (AID 449723;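 active = hit in primary screen, with calcium signal over 5 SD above buffer well mean in both duplicates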;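 note: counter screen cells carry the mu-opioid receptor alone and lack TRPC4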). The settings on record: HEK293 mu-opioid cells, Fluo-4 calcium fluorescence, at 10 µM; hits give high values.
The nature of experiment [17]: nonspecific potentiation of DAMGO calcium response – cell-based, HEK293 mu-opioid receptor line, counter-screen for TRPC4 allosteric potentiator project, confirmation (AID 449724;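 active = calcium signal rise more than 3 SD above the low-dose agonist control mean, in both duplicate plates and the primary screen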;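 note: HEK293 cells carrying mu-opioid receptor only with no TRPC4 channel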). The settings on record: HEK293 mu-opioid receptor cells, Fluo-4 calcium flux, at 10 µM, compound added before EC20 DAMGO stimulus; hits give high values.

Short transient receptor potential channel 4 (Mus musculus), sequence (Q9QUQ5 whole entry, looked up): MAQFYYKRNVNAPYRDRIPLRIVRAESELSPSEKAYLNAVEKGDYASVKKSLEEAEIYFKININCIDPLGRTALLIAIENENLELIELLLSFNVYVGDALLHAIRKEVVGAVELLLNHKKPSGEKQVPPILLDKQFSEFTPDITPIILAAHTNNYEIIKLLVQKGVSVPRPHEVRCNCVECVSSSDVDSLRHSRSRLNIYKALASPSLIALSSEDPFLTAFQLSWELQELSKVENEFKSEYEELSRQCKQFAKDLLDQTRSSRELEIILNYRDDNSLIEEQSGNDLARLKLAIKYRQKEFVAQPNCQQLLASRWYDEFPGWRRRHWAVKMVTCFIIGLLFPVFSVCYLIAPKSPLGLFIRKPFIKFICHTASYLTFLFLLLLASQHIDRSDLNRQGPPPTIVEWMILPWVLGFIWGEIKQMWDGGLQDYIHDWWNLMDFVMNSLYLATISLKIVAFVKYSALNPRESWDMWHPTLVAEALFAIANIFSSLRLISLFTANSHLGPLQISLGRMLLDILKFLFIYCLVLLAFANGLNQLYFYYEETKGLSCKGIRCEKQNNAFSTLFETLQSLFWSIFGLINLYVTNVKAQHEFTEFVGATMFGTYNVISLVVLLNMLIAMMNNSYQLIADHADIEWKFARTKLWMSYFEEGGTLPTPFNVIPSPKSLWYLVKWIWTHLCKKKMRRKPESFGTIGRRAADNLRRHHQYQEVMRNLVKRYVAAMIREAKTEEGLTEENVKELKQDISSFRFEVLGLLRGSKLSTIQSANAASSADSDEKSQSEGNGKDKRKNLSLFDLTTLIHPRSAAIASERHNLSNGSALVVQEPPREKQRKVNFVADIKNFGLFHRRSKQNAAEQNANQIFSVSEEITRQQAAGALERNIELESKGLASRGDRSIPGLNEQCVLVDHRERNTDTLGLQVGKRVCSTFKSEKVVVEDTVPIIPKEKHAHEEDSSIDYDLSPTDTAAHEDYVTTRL
Short transient receptor potential channel 6 (Mus musculus), sequence (Q61143 whole entry, looked up): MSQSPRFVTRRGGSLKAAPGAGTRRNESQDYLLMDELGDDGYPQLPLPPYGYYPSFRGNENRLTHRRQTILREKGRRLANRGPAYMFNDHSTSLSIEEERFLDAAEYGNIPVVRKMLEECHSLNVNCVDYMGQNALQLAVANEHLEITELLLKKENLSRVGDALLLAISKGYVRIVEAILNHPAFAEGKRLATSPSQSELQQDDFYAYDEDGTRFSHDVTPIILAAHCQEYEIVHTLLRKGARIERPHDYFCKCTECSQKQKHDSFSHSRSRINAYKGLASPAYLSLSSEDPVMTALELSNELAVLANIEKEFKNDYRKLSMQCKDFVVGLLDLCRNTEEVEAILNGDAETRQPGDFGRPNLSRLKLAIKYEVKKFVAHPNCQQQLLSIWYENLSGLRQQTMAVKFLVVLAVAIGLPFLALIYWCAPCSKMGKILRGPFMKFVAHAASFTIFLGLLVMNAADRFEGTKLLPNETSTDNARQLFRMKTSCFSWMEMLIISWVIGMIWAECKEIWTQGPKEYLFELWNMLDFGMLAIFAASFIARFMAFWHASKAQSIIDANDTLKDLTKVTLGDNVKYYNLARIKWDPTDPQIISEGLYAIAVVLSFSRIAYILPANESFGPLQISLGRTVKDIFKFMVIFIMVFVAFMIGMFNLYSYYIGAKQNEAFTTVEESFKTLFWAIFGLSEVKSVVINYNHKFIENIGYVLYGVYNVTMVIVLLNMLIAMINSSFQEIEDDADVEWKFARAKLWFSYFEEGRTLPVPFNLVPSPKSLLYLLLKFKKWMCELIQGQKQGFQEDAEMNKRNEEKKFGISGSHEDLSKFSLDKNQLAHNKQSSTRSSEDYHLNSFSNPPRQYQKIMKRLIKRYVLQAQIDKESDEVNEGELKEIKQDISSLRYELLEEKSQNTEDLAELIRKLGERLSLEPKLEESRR

In the case of `CC(NC(=O)c1ccccc1NC(=O)CN1CCc2ccccc2C1)c1ccccc1` (stereo not given), the outcome in [1], in experiment [2], in experiment [3], in experiment [4], in experiment [5] and in experiment [6] was inactive. Also, the result in [7], in experiment [8], in experiment [9], in experiment [10], in [11] and in experiment [12] was inactive. Moreover, the outcome in experiment [13], in experiment [14], in experiment [16] and in [17] was inactive. The potentiation in experiment [15] was 20.3% (active).
For `O=C(CSCc1cccc(Cl)c1)N1CCN(Cc2ccc3c(c2)OCO3)CC1`, the result in experiment [1], in [2], in [3], in experiment [4], in [5] and in experiment [6] was inactive. Further, the outcome in [7], in [8], in experiment [9], in [10], in experiment [11] and in experiment [12] was inactive. The outcome in experiment [13], in experiment [14], in [15], in experiment [16] and in [17] was inactive.
Turning to `CSCC[C@H](NC(=O)N1CCn2c1nc1ccccc12)C(=O)NCc1ccc(F)cc1`, the outcome in experiment [1], in experiment [2], in experiment [3], in experiment [5], in experiment [6] and in experiment [7] was inactive. Besides, the outcome in [8], in [9], in experiment [10], in experiment [11], in experiment [12] and in [13] was inactive. The result in experiment [14], in experiment [15], in experiment [16] and in experiment [17] was inactive. Also, the potentiation in experiment [4] is 27% (active).
Consider `CCOC(=O)c1sc2nc(CC(=O)OC)nc(NCc3ccc(F)cc3)c2c1C`, for which the outcome in experiment [1], in experiment [2], in experiment [3], in [4], in experiment [5] and in experiment [6] was inactive. In addition, the outcome in [7], in experiment [8], in [9], in experiment [10], in experiment [11] and in experiment [12] was inactive. Moreover, the outcome in experiment [13], in [14], in experiment [15], in [16] and in [17] was inactive.
As to `Cc1cc(C(C)(C)C)cc(S(=O)(=O)Nc2cccc(C(=O)O)c2)c1C`, the outcome in [1], in [2], in [3], in experiment [5], in experiment [6] and in experiment [7] was inactive. Also, the result in experiment [8], in experiment [9], in [10], in experiment [11], in experiment [12] and in experiment [13] was inactive. In addition, the result in experiment [14], in experiment [16] and in [17] was inactive. Further, the potentiation is 9% (active) in [4] and 19% (active) in [15].
For `Oc1c(Br)cc(C2N=C(c3ccccc3Cl)NO2)cc1Br` (stereo not given), the outcome in [1], in [2], in experiment [3], in experiment [4], in experiment [5] and in experiment [6] was inactive. Also, the result in experiment [7], in experiment [8], in experiment [9], in experiment [10], in [11] and in experiment [12] was inactive. Also, the outcome in experiment [13], in [14], in experiment [15], in experiment [16] and in [17] was inactive.
With `O=C(c1ccc([N+](=O)[O-])s1)N1CCCc2ccccc21`, the result in experiment [1], in experiment [2], in experiment [3], in experiment [4], in experiment [5] and in [6] was inactive. Further, the result in experiment [7], in experiment [8], in [9], in experiment [10], in [11] and in experiment [12] was inactive. In addition, the result in [13], in [14], in [15], in [16] and in experiment [17] was inactive.
As for `COc1ccc(-c2cc(C3CCN(c4cc(Cl)nc(N)n4)CC3)[nH]n2)cc1`, the outcome in experiment [1], in experiment [2], in experiment [3], in experiment [5], in experiment [6] and in experiment [7] was inactive. For the same compound, the outcome in [8], in experiment [9], in [10], in experiment [11], in experiment [12] and in experiment [13] was inactive. In addition, the outcome in experiment [14], in experiment [16] and in experiment [17] was inactive. Also, the potentiation in [4] was 20% (active); in [15], 80.5% (active).
On to `O=C(Cn1nc(-c2ccccc2)ccc1=O)NCCN1CCN(Cc2ccccc2)CC1`, for which the outcome in experiment [1], in experiment [2], in experiment [3], in experiment [4], in [5] and in experiment [6] was inactive. For the same compound, the result in experiment [7], in [8], in experiment [9], in experiment [10], in experiment [11] and in experiment [12] was inactive. The outcome in experiment [13], in experiment [14], in [16] and in experiment [17] was inactive. In addition, the potentiation in [15] is 13% (active).
As for `Cc1ccc(Cl)cc1N1CCN(Cc2nc3ccsc3c(=O)[nH]2)CC1`, the result in experiment [1], in [2], in experiment [3], in [5], in experiment [6] and in [7] was inactive. Moreover, the result in [8], in [9], in experiment [10], in experiment [11], in experiment [12] and in experiment [13] was inactive. The result in experiment [14], in experiment [15], in experiment [16] and in [17] was inactive. The potentiation in experiment [4] is 25% (active).
As to `CSc1ccc(CN(C)C(C)C(=O)NCc2ccccc2)cc1` (stereo not given), the outcome in experiment [1], in experiment [2], in experiment [3], in experiment [4], in experiment [5] and in experiment [6] was inactive. Further, the outcome in [7], in [8], in experiment [9], in experiment [10], in experiment [11] and in [12] was inactive. Also, the result in experiment [13], in experiment [14], in [15], in experiment [16] and in [17] was inactive.
In the case of `CN1/C(=C\C=[N+](C)c2ccccc2)C(C)(C)c2ccccc21`, the outcome in [1], in experiment [2], in experiment [3], in [4], in [5] and in [6] was inactive. The result in [7], in experiment [8], in experiment [9], in experiment [10], in [11] and in experiment [12] was inactive. The result in experiment [13], in experiment [14], in experiment [15], in experiment [16] and in experiment [17] was inactive.
`O=c1[nH][nH]c(-c2ccccc2)c1C=Nc1ccc(F)cc1F`: the result in experiment [1], in [2], in experiment [3], in experiment [5], in experiment [6] and in experiment [7] was inactive. Moreover, the result in experiment [8], in experiment [9], in experiment [10], in experiment [11], in experiment [12] and in experiment [13] was inactive. In addition, the outcome in [14], in experiment [16] and in [17] was inactive. The potentiation in experiment [4] was 119% (active); in experiment [15], 86% (active).
For `CNc1oc(-c2ccccc2Cl)nc1P(=O)(c1ccccc1)c1ccccc1`, the result in [1], in experiment [2], in [3], in [4], in experiment [5] and in experiment [6] was inactive. The result in [7], in [8], in experiment [9], in [10], in experiment [11] and in experiment [12] was inactive. For the same compound, the result in [13], in experiment [14], in experiment [15], in experiment [16] and in experiment [17] was inactive.
On to `Cc1ccc2[nH]c(C)c(CCN(Cc3cccnc3)C(=S)NC(C)(C)C)c2c1`, for which the outcome in [1], in experiment [2], in experiment [3], in experiment [4], in experiment [5] and in experiment [6] was inactive. In addition, the result in experiment [7], in experiment [8], in [9], in [10], in experiment [11] and in experiment [12] was inactive. Further, the outcome in experiment [13], in experiment [14], in [15], in experiment [16] and in experiment [17] was inactive.
